Measurements taken from PubChem BioAssay AID504389 (National Center for Advancing Translational Sciences (NCATS), 2011).
Results filed as inconclusive are left out. A number with no mark means an inactive call. Activity calls are given as the source filed them. The call rests on the fitted dose curve; in most records, active means well fitted curve in the direction sought with a large enough effect; inconclusive means small, poorly fitted or top-dose-only effect, or effect the other way, or another doubt; inactive means no such curve, though single readings can be large or run the other way.

Target: Thyrotropin receptor (Homo sapiens) (UniProt P16473)
Assay: qHTS Assay for Antagonists of the Thyroid Stimulating Hormone Receptor: SAR for Probe
Settings: HEK293-TSHR, TSH-stimulated cAMP HTRF, 2 h; series mostly up to 57.5 µM; activity change, negative = inhibition: at the top concentration
Excerpt: TSH is an alpha/beta heterodimeric glycoprotein hormone secreted from the anterior pituitary gland which belongs to the glycoprotein hormone family. The actions of TSH are mediated by a seven-transmembrane receptor, which upon TSH binding couples preferentially to the G-alpha (s) protein (Gs), resulting in activation of adenylate cyclase and increase in cyclic adenosine 3', 5' monophosphate (cAMP). The TSH receptor (THSR) is mainly expressed in thyroid follicular cells and regulates their growth and function. This cell based assay was conducted on a TSHR transfected HEK 293 cell line, measuring cAMP stimulation using antibody-based Homogeneous Time Resolved Fluorescence (HTRF). Our goal is to identify small molecules that will inhibit (antagonize) the thyroid-stimulating hormone receptor (TSHR), a member of the 7 transmembrane-spanning receptor (7TMR) family of cell surface receptors. TSHR-mediated hyperthyroidism is important in thyroid pathology. The development of small molecule antagonists of TSHR may lead to therapeutic approaches for TSHR-mediated hyperthyroidism caused by constitutively activating mutations or stimulating auto-antibodies associated with Graves' disease. Graves' disease is the leading cause of hyperthyroidism and is caused by autoantibodies that stimulate TSHR (TsAbs) causing thyroid growth and unregulated overproduction of thyroid hormones and existing treatments have liabilities (agranulocytosis). In addition, TSHRs are known to be expressed in multiple extrathyroidal tissues including bone, brain, kidney, testis, fat and cells of the immune system but the role of the TSHR in these tissues is not clear. Therefore, TSHR antagonists/inverse agonists could be used as probes of extrathyroidal TSHR function. Finally, TSHR inverse agonists, which are a subclass of antagonists that inhibit agonist-independent (or basal or constitutive) TSHR signaling, could be used to inhibit TSH-independent signaling in patients with recurrent or metastatic thyroid cancer who are receiving thyroid hormone to suppress TSH. The present assay presents confirmation data for analogues of series of interest in the primary screening assay.
An anti cAMP antibody contains a fluorescent cryptate tag (excitation 337 nm; emission 620 nm) and the acceptor is cAMP-d2 (excitation 620 nm; emission 665 nm). When antibody and cAMP-d2 interact and are excited by a 337 nm light, a FRET occurs resulting in emission at 665 nm. The assay is competition between cAMP-d2 and cAMP (from the cell lysate). The homogeneous protocol allows for one step dispense after stimulation that is automation friendly. Step, Parameter, Value, Description 1, Cells, 3 uL, 2000 TSHR freshly harvested cells/well 1536 TC treated White solid bottom plate (Cells resuspended in 10 mM HEPES buffered HBSS and 70 uM RO 20-1724) 2, Compound, 23 nL, Libraries and controls 3, Compound, 1 uL, EC80 TSH (4 nM final) 4, Time, 2 hours, 37C 5, Reagent, 2 uL, cAMP antibody diluted 1:20 in lysis buffer 6, Time, 30 minutes, Room temperature 7, Detector, HTRF settings, Viewlux

Chain of Thyrotropin receptor (Homo sapiens) (P16473 whole entry, looked up): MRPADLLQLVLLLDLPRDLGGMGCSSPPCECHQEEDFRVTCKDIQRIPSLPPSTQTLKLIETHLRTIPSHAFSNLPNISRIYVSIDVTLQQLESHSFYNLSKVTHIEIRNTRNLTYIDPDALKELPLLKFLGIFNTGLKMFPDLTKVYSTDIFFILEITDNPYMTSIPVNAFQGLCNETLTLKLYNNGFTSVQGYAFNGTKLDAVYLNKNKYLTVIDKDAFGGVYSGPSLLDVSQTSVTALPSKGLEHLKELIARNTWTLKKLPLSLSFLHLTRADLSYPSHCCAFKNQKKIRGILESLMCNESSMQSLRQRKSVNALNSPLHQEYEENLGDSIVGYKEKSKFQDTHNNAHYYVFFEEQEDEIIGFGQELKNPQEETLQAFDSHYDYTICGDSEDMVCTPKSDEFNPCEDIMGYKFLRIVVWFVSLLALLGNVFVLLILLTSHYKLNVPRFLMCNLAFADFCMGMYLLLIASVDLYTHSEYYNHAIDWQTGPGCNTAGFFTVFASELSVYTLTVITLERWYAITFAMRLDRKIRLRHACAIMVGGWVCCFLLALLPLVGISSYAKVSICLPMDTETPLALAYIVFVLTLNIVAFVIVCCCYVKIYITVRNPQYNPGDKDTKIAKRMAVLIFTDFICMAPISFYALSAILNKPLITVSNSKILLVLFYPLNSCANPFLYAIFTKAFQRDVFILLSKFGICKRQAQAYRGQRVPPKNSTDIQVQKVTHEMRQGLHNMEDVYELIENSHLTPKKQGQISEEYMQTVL

SMILES	activity change, negative = inhibition [%]	Potency
COc1ccc(O)c(-c2nc3ccccc3c(=O)n2Cc2ccccc2)c1	2.81	
COc1ccc(C2Nc3ccccc3C(=O)N2Cc2cccc(OC)c2OC)cc1COc1c(C)cc(NC(C)=O)cc1C (stereo not given)	-4.15	
COc1ccc(C2Nc3ccccc3C(=O)N2Cc2ccc(C(F)(F)F)o2)cc1COc1c(C)cccc1C (stereo not given)	-13	
COc1ccc(C2Nc3ccccc3C(=O)N2Cc2ccccc2)cc1COc1c(C)cccc1C (stereo not given)	-8.19	
COc1ccc(CN2C(=O)c3ccccc3NC2c2ccc(OC)c(COc3c(C)cc(NC(C)=O)cc3C)c2)cc1 (stereo not given)	-1.26	
O=c1c2ccccc2nc(-c2ccccc2O)n1Cc1ccccc1	3.37	
COc1ccc(C2Nc3ccccc3C(=O)N2Cc2ccccc2)cc1COc1ccc(NC(=O)c2ccccc2)cc1 (stereo not given)	1.27	
COc1ccc(C2Nc3ccccc3C(=O)N2Cc2ccco2)cc1 (stereo not given)	1.84	
COc1ccc(C2Nc3cccc(OC)c3C(=O)N2Cc2ccco2)cc1COc1c(C)cc(NC(C)=O)cc1C (stereo not given)	-4.71	
COc1ccc(C2Nc3ccccc3C(=O)N2Cc2ccncc2)cc1COc1c(C)cc(NC(C)=O)cc1C (stereo not given)	-2.14	
COc1ccc(C2Nc3ccccc3C(=O)N2CCCN(C)C)cc1COc1ccc(NC(C)=O)cc1 (stereo not given)	1.85	
COc1cc(C2Nc3ccccc3C(=O)N2Cc2ccccc2)ccc1OCc1ccc(NC(C)=O)cc1 (stereo not given)	0.705	
COc1ccc(C2Nc3ccccc3C(=O)N2Cc2ccccc2OC)cc1COc1c(C)cc(NC(C)=O)cc1C (stereo not given)	-7.63	
COc1cccc(CN2C(=O)c3ccccc3NC2c2ccc(OC)c(COc3c(C)cc(NC(C)=O)cc3C)c2)c1 (stereo not given)	-4.12	
COc1ccc(CN(Cc2ccccc2)S(=O)(=O)c2ccccc2)cc1COc1ccc(NC(C)=O)cc1	1.9	
COc1ccc(CN2C(=O)N(c3ccccc3)C(=O)C2c2ccccc2)cc1COc1ccc(NC(C)=O)cc1 (stereo not given)	0.387	
COc1ccc(C2Nc3ccccc3C(=O)N2CCO)cc1COc1ccc(NC(C)=O)cc1 (stereo not given)	6.37	
COCCN1C(=O)c2ccccc2NC1c1ccc(OC)c(COc2c(C)cc(NC(C)=O)cc2C)c1 (stereo not given)		46.1 µM (active)
COc1ccc(C2NC(=O)c3ccccc3N2)cc1COc1c(C)cc(NC(C)=O)cc1C (stereo not given)	-2.55	
COc1ccc(C2Nc3ccccc3C(=O)N2Cc2ccccn2)cc1COc1c(C)cccc1C (stereo not given)	-8.52	

SMILES	activity change, negative = inhibition [%]	Potency
COc1ccc(C2Nc3ccccc3C(=O)N2Cc2ccc3c(c2)OCO3)cc1COc1c(C)cc(NC(C)=O)cc1C (stereo not given)	-4.42	
COc1ccc(CN(Cc2ccccc2)C(=O)CN2CCN(C)CC2)cc1COc1ccc(NC(C)=O)cc1	2.86	
COc1ccc(C2Nc3ccccc3C(=O)N2Cc2ccco2)cc1COc1ccc([N+](=O)[O-])cc1 (stereo not given)	1.43	
Nc1ccccc1C(=O)NCc1ccco1	1.62	
COc1ccc(O)c(C2Nc3ccccc3C(=O)N2Cc2ccccc2)c1 (stereo not given)	2.33	
COc1ccc(C2Nc3ccccc3C(=O)N2Cc2cccs2)cc1COc1c(C)cccc1C (stereo not given)	-18.8	
COc1ccc(C2Nc3ccccc3C(=O)N2Cc2ccco2)cc1COc1c(C)cc(NC(C)=O)cc1C (stereo not given)		36.6 µM (active)
O=C1c2ccccc2NC(c2ccccc2O)N1Cc1ccccc1 (stereo not given)	2.98	
COc1ccc(-c2nc3ccccc3c(=O)n2Cc2ccco2)cc1COc1c(C)cccc1C	-1.63	
COc1ccc(C2Nc3ccccc3C(=O)N2Cc2ccccc2)cc1COc1c(C)cc(NC(C)=O)cc1C (stereo not given)	-2.91	
COc1ccc(C2Nc3ccccc3C(=O)N2Cc2ccco2)cc1COc1ccccc1C (stereo not given)	-6.42	
COc1ccc(C2Nc3ccccc3C(=O)N2CCO)cc1COc1c(C)cc(NC(C)=O)cc1C (stereo not given)	-4.88	
COc1cccc(CCN2C(=O)c3ccccc3NC2c2ccc(OC)c(COc3c(C)cc(NC(C)=O)cc3C)c2)c1 (stereo not given)	-3.34	
COc1ccc(C2Nc3ccccc3C(=O)N2Cc2ccccc2)cc1COc1cccc(C)c1 (stereo not given)	0.0298	
COc1ccc(C=O)cc1COc1ccc(NC(C)=O)cc1	-1.52	
COc1ccc(C2Nc3ccccc3C(=O)N2Cc2ccccc2)cc1COc1ccccc1OC (stereo not given)	-0.288	
COc1ccc(CN(Cc2ccccc2)C(=O)c2ccc(NC(C)=O)cc2)cc1COc1ccc(NC(C)=O)cc1	6.21	
COc1ccc(C2Nc3cccc(O)c3C(=O)N2Cc2ccco2)cc1COc1c(C)cc(NC(C)=O)cc1C (stereo not given)	-5.28	
COc1ccc(C2Nc3ccccc3C(=O)N2CCCN(C)C)cc1COc1c(C)cc(NC(C)=O)cc1C (stereo not given)	-1.88	
COc1ccc(C2Nc3ccccc3C(=O)N2Cc2cccnc2)cc1COc1c(C)cccc1C (stereo not given)		36.6 µM (active)
